In the library only some 3.1% were active in any assay of this set; here they are far more common.
Peg3 promoter: Peg3 promoter activity inhibition. HeLa PEG-Prom luciferase reporter, luminescence, overnight. actives 1.7% (n = 360,000). inhibition, % at 20 µM;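 active = inhibition of at least 50% at 20 µM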
CF NFkB block: blocks PAF-induced NF-kB reporter in cystic fibrosis cells; KKLEB NF-kB-GFP reporter, GFP fluorescence overnight; inhibition, % at 5 µM; actives 0.86% (n = 360,000); AID 588850;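 active = at least 50% inhibition at 5 µM, scaled per plate between neutral and stimulator controls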;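 also: PAF is a Pseudomonas aeruginosa culture filtrate used as stimulus; plate controls were PAF-stimulated DMSO wells for no effect and unstimulated DMSO wells for full effect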
KKLEB cytotox: CF airway cell cytotoxicity counter-screen | KKLEB CF airway cells viability, ATPlite luminescence, overnight; active compounds read low; cells stimulated with P. aeruginosa culture filtrate | activity change (cytotoxicity), % at 5 µM | actives 0.36% (n = 360,000) | AID 602141;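 active = corrected activity change at or below -50% at 5 µM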
TRAIL sens C8: sensitizes caspase-8 expressing cells to TRAIL; NB7+C8 cells + TRAIL, ATPlite viability luminescence; inhibition (viability loss, TRAIL sensitization), % at 10 µM; actives 1% (n = 360,000);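 active = compounds causing at least 50% loss of cell viability in the single-dose screen, relative to plate controls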
PPC-1+TRAIL kill: kills PPC-1 cancer cells in the presence of TRAIL | PPC-1 cells + TRAIL, ATPLite viability luminescence | cell killing (% activity), % at 4 µM or 5 µM | actives 0.41% (n = 220,000) | AID 1443;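 active = cell killing above 50% in the first pass at 4 µM, then a duplicate retest at 5 µM averaging 50% or more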;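 also: plate controls were cells with TRAIL plus DMSO for no effect and medium-only wells lacking cells for full effect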
HIF-2a inh: HIF-2a inhibition. 786-0 RCC cells HIF-2a reporter, luciferase luminescence, overnight. inhibition, % at 18.8 µM. actives 0.72% (n = 360,000);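 active = inhibition of the luminescence signal of 40% or more relative to plate controls, in a single-dose primary screen at 18.75 µM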
Mdm2-MdmX confirm: Mdm2/MdmX (human) interaction inhibition, confirmed; actives 99% (n = 740); shares compounds with HIF-2a inh; SaOS-2 split-luciferase Mdm2/MdmX complementation, luminescence; inhibition, % at 8 µM; AID 504601;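 active = mean inhibition of the luminescence signal across two replicates at or above 26 percent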
Target sequence (O15151 whole entry, looked up): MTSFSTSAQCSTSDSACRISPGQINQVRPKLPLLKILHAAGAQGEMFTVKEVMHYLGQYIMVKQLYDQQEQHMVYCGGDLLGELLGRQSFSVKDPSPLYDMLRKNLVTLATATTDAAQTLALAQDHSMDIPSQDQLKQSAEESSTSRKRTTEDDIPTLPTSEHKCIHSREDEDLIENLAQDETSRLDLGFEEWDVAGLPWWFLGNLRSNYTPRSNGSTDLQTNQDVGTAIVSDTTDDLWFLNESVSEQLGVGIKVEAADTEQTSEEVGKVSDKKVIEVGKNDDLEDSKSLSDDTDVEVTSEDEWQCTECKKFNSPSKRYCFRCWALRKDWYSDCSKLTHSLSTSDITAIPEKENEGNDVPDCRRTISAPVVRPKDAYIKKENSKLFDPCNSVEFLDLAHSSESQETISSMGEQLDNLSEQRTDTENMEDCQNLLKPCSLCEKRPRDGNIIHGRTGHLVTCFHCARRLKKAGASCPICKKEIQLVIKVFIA
Target sequence (Q00987 whole entry, looked up): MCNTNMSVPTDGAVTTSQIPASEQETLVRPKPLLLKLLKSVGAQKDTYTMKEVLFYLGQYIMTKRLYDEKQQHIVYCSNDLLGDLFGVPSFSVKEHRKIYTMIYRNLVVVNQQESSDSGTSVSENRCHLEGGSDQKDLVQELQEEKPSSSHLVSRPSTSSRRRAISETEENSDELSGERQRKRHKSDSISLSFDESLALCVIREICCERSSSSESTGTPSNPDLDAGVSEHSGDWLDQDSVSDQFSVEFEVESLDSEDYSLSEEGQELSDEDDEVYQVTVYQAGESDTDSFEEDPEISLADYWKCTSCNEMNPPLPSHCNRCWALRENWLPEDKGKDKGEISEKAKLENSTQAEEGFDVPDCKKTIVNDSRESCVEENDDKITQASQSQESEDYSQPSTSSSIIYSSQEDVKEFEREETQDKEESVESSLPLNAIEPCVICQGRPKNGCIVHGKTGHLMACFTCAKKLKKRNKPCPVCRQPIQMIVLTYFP
HIF-2a conf: confirmation of HIF-2a inhibitors. actives 56% (n = 1,800). shares compounds with HIF-2a inh. inhibition, % at 18.8 µM. 786-0 RCC cells, HIF-2a luciferase reporter luminescence, overnight;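 active = mean inhibition across four replicates of at least 40 percent at the single tested concentration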
HIF-1a counter: counter-screen for HIF-2a inhibitors: HIF-1a inhibition in MiaPaCa-2 cells | AID 651589 | inhibition, % at 18.8 µM | shares compounds with HIF-2a inh | actives 72% (n = 1,800) | MiaPaCa-2 HIF-1a luciferase reporter, desferoxamine, overnight;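 active = mean inhibition of the reporter signal across four replicates at the single tested dose of 50% or more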
An asterisk follows results filed as active; / = no result shown.

SMILES | Peg3 promoter | CF NFkB block | KKLEB cytotox | TRAIL sens C8 | PPC-1+TRAIL kill | HIF-2a inh | HIF-2a conf | HIF-1a counter | others
Cc1ccc2nc(C)cc(Nc3ccc4c(c3)OCCO4)c2c1 | -39 | -18 | 0 | 14 | 11 | 3 | / | /
Cc1cc(C(=O)CCl)c(C)n1CCc1ccc(Cl)cc1 | 98* | 30 | -30 | -17 | -14 | 48* | 49* | 105*
O=C(O)CCCCCCCCCCC1CCC(O)C1O (configuration not stated) | 12 | 12 | -6 | 7 | / | 54* | 75* | 52*
COC(=O)[C@@]1(Sc2ccc(C)cc2)CC(=O)N[C@@H]1c1ccc(Br)cc1 | / | / | / | -5 | / | 0 | / | /
O=C(O)Cc1coc2cc3c(cc12)CCC3 | 10 | 5 | 2 | -14 | 5 | 14 | / | /
COc1ccccc1N1CCN(C(=O)c2cc(-c3ccc(F)cc3)[nH]c2C)CC1 | 41 | 3 | -18 | 11 | / | 10 | / | /
COc1ccc(C(C(=O)NC2CCCCC2)N(C(=O)CCl)c2ccc(C)cc2)cc1 (configuration not stated) | 69* | 91* | -93* | 95* | 72* | 29 | / | / | Mdm2-MdmX confirm=102*
CCCC(=O)OCCNc1cc(Sc2nccn2C)c2nonc2c1[N+](=O)[O-] | 110* | 48 | -1 | 57* | 13 | 87* | 82* | 104*
Cc1sc2nc(C3CC3)nc(SCC(=O)N3c4ccccc4CC3C)c2c1C (configuration not stated) | 16 | 3 | -11 | 21 | 6 | -6 | / | / | Mdm2-MdmX confirm=101*
COc1ccc(NC(=O)/C(C#N)=C/c2ccc(Sc3nncn3C)c([N+](=O)[O-])c2)cc1 | 26 | 12 | 0 | -3 | 9 | 43* | 24 | 21
Cc1nn(-c2ccccc2)c(Cl)c1/C=N/NC(N)=O | -23 | -8 | -13 | -6 | -3 | -88 | / | /
COc1cc(OC)cc(-c2c(Sc3ccccc3)c3cc(-c4ccc(SC)cc4)ccc3n2C)c1 | / | / | / | 18 | / | -1 | / | /
NNC(=O)COc1ccc(-c2nccc(-c3ccc(F)cc3)n2)cc1 | -51 | -21 | 4 | -2 | / | 68* | 79* | 52*
COc1ccc(/C=N/Nc2cc(C)nc3ccc(Br)cc23)cc1 | 101* | -127 | -23 | 49* | / | 46* | -15 | 106*
Cc1cccc(CS(=O)(=O)c2ncc(Cl)c(C(=O)Nc3c(C)cccc3C)n2)c1 | 103* | 98* | -66* | 29 | / | 47* | 68* | 90* | Mdm2-MdmX confirm=103*
O=C(N/N=C/c1ccc([N+](=O)[O-])o1)c1ccc2c(c1)OCO2 | 13 | -5 | -2 | 18 | / | 56* | 52* | 59*
CCS(=O)(=O)c1ncc(Cl)c(C(=O)Nc2ccc(S(=O)(=O)N(C)c3ccccc3)cc2)n1 | 102* | 82* | -97* | 98* | / | 95* | 99* | 99* | Mdm2-MdmX confirm=103*
CC1(C(=O)NCc2cccc(Cl)c2)Cc2c(-c3ccc4c(c3)OCO4)ccnc2O1 (configuration not stated) | 23 | 6 | -3 | 27 | / | 12 | / | /
CCOC1(C)OCC(=O)[C@]2(CCC3C4CCC5=CC(=O)C=CC5(C)C4C(=O)CC32C)O1 (some centres not stated) | 8 | 16 | 0 | -5 | 8 | 15 | / | /
COc1ccc(-c2cnc3c(NC=O)cc(-c4cccc(NS(C)(=O)=O)c4)cn23)cc1OC | 69* | 93* | -62* | 16 | / | 51* | 79* | -9
O=C1CSC(c2ccc([N+](=O)[O-])cc2)N1c1ccc(O)cc1 (configuration not stated) | 6 | 7 | 3 | -19 | / | 12 | / | /
CNC(=O)c1c(NC(=O)c2cccc(N3C(=O)CCC3=O)c2)sc2c1CCCC2 | -12 | -7 | 11 | 11 | 9 | -8 | / | /
COc1cc(N2C(=O)C=CC2=O)c(OC)cc1Cl | 106* | 22 | -2 | -16 | 19 | 41* | 80* | 0
CN(C)c1ccc(-n2cccc2/C=C/[N+](=O)[O-])cc1 | 94* | -36 | -9 | 30 | -12 | 91* | 89* | 106*
COCCNc1nc(-c2cc(F)ccc2C)c2sc(-c3ccccc3)cc2n1 | 12 | 41 | -16 | 4 | / | -18 | / | /
SMILES | Peg3 promoter | CF NFkB block | KKLEB cytotox | TRAIL sens C8 | PPC-1+TRAIL kill | HIF-2a inh | HIF-2a conf | HIF-1a counter | others
CC1(C(=O)NS(=O)(=O)C2CC2)CCCN(C(=O)c2cccs2)C1 (configuration not stated) | 0 | -4 | -3 | -5 | / | 1 | / | /
CCCCn1c(=N)n(CC(=O)c2ccc(Br)s2)c2ccccc21 | 95* | -35 | -27 | 30 | 1 | 50* | 23 | 98* | Mdm2-MdmX confirm=103*
COC(=O)C1=C(C)N(Cc2ccccc2)C(=NCc2cccc(C(F)(F)F)c2)N[C@H]1c1cccc(C(F)(F)F)c1 | 99* | 16 | -29 | 94* | / | 1 | / | / | Mdm2-MdmX confirm=102*
CCOC(=O)[C@]12CCC=C1N(CCC1=CCCCC1)C(=O)[C@H](CC(=O)NCCCCc1ccccc1)C2 | / | / | / | -2 | / | 3 | / | /
Cc1ccc(-c2nc(NC(=O)c3nn(C)cc3[N+](=O)[O-])sc2C)cc1 | 109* | 89* | -64* | 93* | 34 | 93* | 85* | 105* | Mdm2-MdmX confirm=103*
COc1ccc(-n2ncc3c(N4CCC(C)CC4)ncnc32)cc1 | -66 | -9 | -2 | 45 | / | -21 | / | /
N#CCC(=O)N/N=C\c1cccc(OC/C=C/c2ccccc2)c1 | 52* | -5 | 9 | -4 | / | 64* | 71* | 11
Cc1ccccc1CCNC(=O)Cn1ccc2cc(S(=O)(=O)N3CCCC3)ccc21 | 18 | -1 | -8 | -3 | / | 9 | / | /
CC(C)CC(N)c1csc(Nc2ccccn2)n1 (configuration not stated) | -17 | 25 | -11 | -4 | / | -40 | / | /
O=C(C(=Cc1ccccc1)CN1CCCCC1)c1ccccc1 | 103* | 80* | -84* | -68 | / | 80* | 98* | 105*
Cc1ccc(S(=O)(=O)N(C)C[C@@H]2Oc3ncc(Br)cc3C(=O)N([C@H](C)CO)C[C@@H]2C)cc1 | -15 | 1 | 3 | -4 | / | 10 | / | /
CC1(C)Cc2c(c(N3CCOCC3)nc3sc4c(NCCN)ncnc4c23)CO1 | 100* | -11 | -4 | 28 | / | 45* | 2 | 44
Cc1ccc(-n2nnc3c(=O)oc4ccccc4c32)cc1 | 49 | 18 | 1 | 16 | 44 | 52* | 15 | 30
Clc1ccccc1Cn1nnc2ccccc21 | 6 | -14 | -16 | -29 | / | -2 | / | /
